# Measurements taken from PubChem BioAssay (Tox21).
# Values without a mark were called inactive. Results filed as inconclusive are left out. A call without a number means that no potency is given here. The source made the active and inactive calls. Unless noted, calls come from the whole dose curve; as a rule, active = well fitted curve in the direction sought with a large enough effect in the repeat runs; inconclusive = weak or mixed curves; inactive = no such curve, though single readings can be large; an effect the other way counts as inactive or inconclusive.
# Assays:
# [1] = qHTS assay to identify small molecule agonists of the hypoxia (HIF-1) signaling pathway - cell viability counter screen (AID 1224844; calls by dose curve; note: nearly all actives have a fitted effect of over 50% in size)
# Method in brief: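 In this counter screen, HRE-bla ME-180 cell viability after 17 hrs of compound exposure at 37C was read by CellTiter-Glo luminescence, multiplexed with the beta-lactamase reporter measurement.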
# [2] = qHTS assay to identify small molecule agonists of H2AX (AID 1224845; active = well fitted activation curve with a large enough effect in the signal ratio in the repeat runs, not every such curve was filed as active; the % refers to the signal ratio)
# Method in brief: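 Wild-type CHO-K1 cells, plated overnight, exposed 3hr at 37C to 15 concentrations (0.76% DMSO final). Lysed, then HTRF anti-pH2AX (S139) cryptate and anti-H2AX-d2 antibodies, 24 hr room temperature; 665/620 nm emission read.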
# [3] = qHTS assay to identify small molecule agonists of the hypoxia (HIF-1) signaling pathway (AID 1224846; active = well fitted activation curve with a large enough effect in the signal ratio in the repeat runs, not every such curve was filed as active; the % refers to the signal ratio)
# Method in brief: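 ME-180 HRE-bla reporter cells; compounds in DMSO, 17 h at 37C; read-out beta-lactamase via CCF4-AM FRET.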
# [4] = qHTS assay to identify small molecule agonists of H2AX - cell viability counter screen (AID 1224847; calls by dose curve; note: top concentration of the series differs between compounds; nearly all actives have a fitted effect of over 30% in size)
# Method in brief: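 Counter-screen for viability: CellTiter-Glo ATP luminescence read after 3 h compound treatment (15-point titration, 0.76% DMSO final) of CHO-K1 cells at 37C, with 30 min room-temperature reagent incubation.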
# [5] = qHTS RealTime-Glo MT Cell Viability Assay in HepG2 cells - 24 hour (AID 1224867); note: nearly all actives have a fitted effect of over 50% in size
# Method in brief: (§1)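 Tox21 10K library screened in qHTS format on HepG2 cells carrying RealTime-Glo reagents. Compounds were added after a 5 h preincubation, and the luminescent signal from continuous culture was measured repeatedly during 40 h treatment.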
# [6] = qHTS RealTime-Glo MT Cell Viability Assay in HEK293 cells - 32 hour (AID 1224868); note: top concentration of the series differs between compounds; nearly all actives have a fitted effect of over 50% in size
# Method in brief: (§2)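 Luminescence generated by NanoLuc from substrate produced by living HEK293 cells served as the viability signal. Each value reflects the reading at its stated time point during continuous 40 h compound exposure at 37 C.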
# [7] = A CellTox Green Cytotoxicity Assay to monitor cytotoxicity in HEK293 cells - 0 hour (AID 1224869); note: nearly all actives have a fitted effect of over 50% in size
# Method in brief: (§3)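 Real-time, in one plate: 600 HEK293 cells/well with dead-cell DNA dye, pinned compound after 5 h, 37 C incubation over 40 h; viable cells give no appreciable fluorescence.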
# [8] = qHTS RealTime-Glo MT Cell Viability Assay in HepG2 cells - 40 hour (AID 1224870); note: nearly all actives have a fitted effect of over 50% in size
# Method in brief: (§4)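 HepG2 cells (600/well) mixed with RealTime-Glo MT reagent, settled 5 h at 37 C/5% CO2 before compound addition. Nonlytic NanoLuc luminescence from viable-cell prosubstrate reduction read repeatedly during 40 h treatment at 37 C.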
# [9] = A CellTox Green Cytotoxicity Assay to monitor cytotoxicity in HEK293 cells - 40 hour (AID 1224871); note: nearly all actives have a fitted effect of over 45% in size
# Method in brief: as §3
# [10] = qHTS RealTime-Glo MT Cell Viability Assay in HEK293 cells - 16 hour (AID 1224872)
# Method in brief: as §2
# [11] = qHTS RealTime-Glo MT Cell Viability Assay in HepG2 cells - 8 hour (AID 1224873); note: nearly all actives have a fitted effect of over 55% in size
# Method in brief: as §4
# [12] = qHTS RealTime-Glo MT Cell Viability Assay in HEK293 cells - 40 hour (AID 1224874); conditions: RealTime-Glo luminescence; max response: hits give low values; note: nearly all actives have a fitted effect of over 50% in size
# Method in brief: (§5)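 Kinetic, non-lysing viability readout. Seed HEK293 (600/well) with reagent, incubate 5 h at 37 C/5% CO2, pin 23 nL compound in DMSO, incubate at 37 C, read luminescence at 0, 8, 16, 24, 32, 40 h.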
# [13] = A CellTox Green Cytotoxicity Assay to monitor cytotoxicity in HEK293 cells - 24 hour (AID 1224875); note: nearly all actives have a fitted effect of over 45% in size
# Method in brief: as §3
# [14] = A CellTox Green Cytotoxicity Assay to monitor cytotoxicity in HepG2 cells - 16 hour (AID 1224876); note: nearly all actives have a fitted effect of over 45% in size
# Method in brief: (§6)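 Cytotoxicity was tracked as dead-cell DNA fluorescence in HepG2 cells treated with test compounds at 37 C; each time-point value comes from one kinetic series spanning 0, 8, 16, 24, 32 and 40 h.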
# [15] = qHTS RealTime-Glo MT Cell Viability Assay in HepG2 cells - 32 hour (AID 1224877); note: nearly all actives have a fitted effect of over 55% in size
# Method in brief: as §1
# [16] = A CellTox Green Cytotoxicity Assay to monitor cytotoxicity in HepG2 cells - 24 hour (AID 1224878); note: nearly all actives have a fitted effect of over 45% in size
# Method in brief: as §6
# [17] = A CellTox Green Cytotoxicity Assay to monitor cytotoxicity in HepG2 cells - 40 hour (AID 1224879); note: nearly all actives have a fitted effect of over 40% in size; note: potency is the fitted concentration of half-maximal effect
# Method in brief: as §6
# [18] = qHTS RealTime-Glo MT Cell Viability Assay in HEK293 cells - 0 hour (AID 1224880)
# Method in brief: as §5
# [19] = qHTS assay to identify small molecule antagonists of the estrogen related receptor (ERR) signaling pathway from Tox21 library (AID 1224848); note: nearly all actives have a fitted effect of over 50% in size
# Method in brief: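 Compounds dissolved in DMSO are pin-transferred onto ERR reporter cells (2,000 per well) that have settled for 6 h at 37 C. Plates then incubate 18 h at 37 C before ONE-Glo luciferase reagent and a luminescence read 30 min later.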
# [20] = qHTS assay to identify small molecule agonists of the estrogen related receptor (ERR) signaling pathway from Tox21 library (AID 1224849; calls by dose curve; note: nearly all actives have a fitted effect of over 15% in size); conditions: ERR reporter cell line, ONE-Glo luciferase, 18 h; at 92.4 µM (top of the series) unless noted
# Method in brief: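 Luciferase activity in ERR pathway reporter cells served as the agonist readout; exposure lasted 18 h at 37 C, with ONE-Glo detection after 30 min at room temperature.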
SMILES,Potency [1],Potency [2],Potency [3],Potency [4],Potency [5],Potency [6],Potency [7],Potency [8],Potency [9],Potency [10],Potency [11],max response [12] [%],Potency [13],Potency [14],Potency [15],Potency [16],Potency [17],Potency [18],Potency [19],"activity change, positive = activation [20]"
N#Cc1ccc(N(CC(N)=O)CC(F)(F)F)cc1C(F)(F)F,inactive,inactive,inactive,inactive,inactive,inactive,inactive,inactive,inactive,inactive,inactive,0.171,inactive,inactive,inactive,inactive,inactive,inactive,,
COc1nc(C)nc(NC(=O)NS(=O)(=O)c2ccccc2Cl)n1,inactive,inactive,inactive,inactive,inactive,inactive,inactive,inactive,inactive,inactive,inactive,,inactive,inactive,inactive,inactive,inactive,,inactive,7.61%
CCNS(=O)(=O)C(F)(F)C(F)(F)C(F)(F)C(F)(F)C(F)(F)C(F)(F)C(F)(F)C(F)(F)F,inactive,inactive,inactive,inactive,inactive,inactive,inactive,inactive,inactive,inactive,inactive,23.4,inactive,inactive,inactive,inactive,inactive,inactive,inactive,-10.2%
CN=C=O,inactive,inactive,inactive,inactive,inactive,inactive,inactive,inactive,inactive,inactive,inactive,8.4,inactive,,inactive,inactive,inactive,,inactive,
CC[C@]1(O)CC[C@H]2[C@@H]3CCC4=CCCC[C@@H]4[C@H]3CC[C@@]21C,inactive,inactive,inactive,inactive,inactive,,inactive,inactive,inactive,inactive,inactive,,inactive,inactive,inactive,,23.9 µM (active),,,-21.6% [at 42.5 µM]
CCC1(CC)C(=O)N=C(O)NC1=O,inactive,inactive,inactive,inactive,inactive,inactive,inactive,inactive,inactive,inactive,inactive,-0.914,inactive,inactive,inactive,inactive,inactive,inactive,,
COC(=O)C(C)N(C(=O)c1ccco1)c1c(C)cccc1C (stereo not drawn),inactive,inactive,inactive,inactive,inactive,inactive,inactive,inactive,inactive,inactive,inactive,-12.7,inactive,inactive,inactive,,,inactive,,-15.8%
O=NN(CCO)CCO,inactive,inactive,inactive,inactive,inactive,inactive,inactive,inactive,inactive,inactive,inactive,7.2,inactive,inactive,inactive,inactive,inactive,,inactive,1.69%
CC(=O)[O-].CC(=O)[O-].CC(=O)[O-].[Cr+3],inactive,inactive,inactive,inactive,inactive,inactive,inactive,inactive,inactive,inactive,inactive,-0.681,inactive,inactive,inactive,inactive,inactive,inactive,,
O=Cc1ccccc1,inactive,inactive,inactive,inactive,inactive,inactive,inactive,inactive,inactive,inactive,inactive,19.9,inactive,inactive,inactive,inactive,inactive,inactive,inactive,7.55%
CCOP(=O)(OCC)Oc1cc(C)nc(C(C)C)n1,inactive,inactive,inactive,inactive,inactive,inactive,inactive,inactive,inactive,inactive,inactive,,inactive,inactive,inactive,inactive,inactive,,inactive,
Cc1nn(-c2cc(NS(C)(=O)=O)c(Cl)cc2Cl)c(=O)n1C(F)F,inactive,inactive,inactive,inactive,inactive,inactive,inactive,inactive,inactive,inactive,inactive,1.81,inactive,inactive,inactive,inactive,inactive,inactive,,-8.62%
O=C(CCCCl)c1ccc(F)cc1,inactive,inactive,inactive,inactive,inactive,inactive,inactive,inactive,inactive,inactive,inactive,,inactive,,inactive,inactive,inactive,inactive,inactive,
CC(Cc1ccc2c(c1)OCO2)NO (stereo not drawn),inactive,inactive,inactive,inactive,inactive,inactive,inactive,inactive,inactive,inactive,inactive,,inactive,inactive,inactive,inactive,inactive,,,-3.14%
Nc1nc(N)nc(Cl)n1,inactive,inactive,inactive,inactive,inactive,inactive,inactive,inactive,inactive,inactive,inactive,1.73,inactive,inactive,inactive,inactive,inactive,inactive,,
